Shown are actives, neighbours in structure and some others; about 14% of the full set was active somewhere.
NS1 function inh = qHTS Assay for Inhibitors of Influenza NS1 Protein Function. Potency, µM (highest dose often 46.1 µM), without a hit: at the highest dose activity, positive = more growth. actives 0.4% (n = 270,000). AID 2326, 2010; calls by dose curve; also: potency is read from the fitted curve at half-maximal effect; actives are rising curves; nearly all actives have a fitted effect of over 50% in size
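Recovery from NS1-induced slow growth read by OD600 in budding yeast switched to galactose assay medium (pH 6.0, -URA) at 1:100 dilution. Compound 23 nl per well; the matching strain lacking NS1 serves as control.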
Shiga toxin inh = A qHTS for Small Molecule Inhibitors of Shiga Toxin. Vero cells, Shiga toxin protein synthesis inhibition reporter. actives 9.2% (n = 290,000). AID 2315, 2010. inhibition, % at 38.7 µM; in the data active = inhibition mostly above about 28%, no sharp cut-off; inactive = mostly below about 43%; also: 0% is about no effect
Giardia FBPA inh = qHTS Assay for Inhibitors of Fructose-1,6-bisphosphate Aldolase from Giardia Lamblia; A8B2U2; purified Giardia FBPA; Potency, µM (highest dose often 59.6 µM), without a hit: at the top dose activity, negative = inhibition, usual class: inhibitors; actives 0.71% (n = 290,000); also: potency is read from the fitted curve at half-maximal effect; % is scaled to controls: 0 for no effect and ±100 for the full control effect; nearly all actives have a fitted effect of over 55% in size
Target sequence (A8B2U2 whole entry, looked up): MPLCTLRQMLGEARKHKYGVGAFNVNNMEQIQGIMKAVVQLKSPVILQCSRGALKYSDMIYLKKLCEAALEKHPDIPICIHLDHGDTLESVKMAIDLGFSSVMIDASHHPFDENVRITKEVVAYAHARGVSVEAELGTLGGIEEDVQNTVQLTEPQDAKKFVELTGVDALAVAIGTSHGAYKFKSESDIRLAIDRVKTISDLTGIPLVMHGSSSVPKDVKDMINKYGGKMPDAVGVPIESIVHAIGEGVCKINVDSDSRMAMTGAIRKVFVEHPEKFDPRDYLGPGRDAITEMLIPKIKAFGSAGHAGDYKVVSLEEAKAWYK
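40 nM FBPA preincubated 10 min at RT with compound (up to 57.5 uM final), then substrate plus GAPDH/TPI/NAD/arsenate coupling and diaphorase/resazurin added. Fluorescence read after 20 min at RT, 525/598 nm.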
LmPK inhibitor = qHTS Assay for Inhibitors of Leishmania Mexicana Pyruvate Kinase (LmPK); Q27686; AID 1721, 2009; purified LmPK, Kinase-Glo ATP luminescence, 1 h; Potency, µM (titrated, usually from 57.5 µM), for the others: at the highest dose activity change, negative = inhibition, usual class: inhibitors; actives 0.37% (n = 290,000); also: potency is read from the fitted curve at half-maximal effect; % is scaled to controls: 0 for no effect and ±100 for the full control effect
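In 50 mM imidazole pH 7.2 with 7 mM MgCl2, LmPK (0.1 nM) turned over PEP (0.5 mM) and ADP (0.1 mM) for 1 h at room temperature. Luciferase read-out of ATP.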
Cycloheximide cs = Cycloheximide Counterscreen for Small Molecule Inhibitors of Shiga Toxin. cell reporter, cycloheximide protein synthesis inhibition counterscreen. max response, %. actives 12% (n = 300,000). AID 2314, 2010; in the data active = max response mostly above about 13%, no sharp cut-off; inactive = mostly below about 14%; also: read at 38.3 µM for the half of the compounds with a filed dose; 0% is about no effect
Active calls of the source: *; ? = inconclusive; / = no result shown; + = active, no number; [ ] = dose if it differs, or a comment. Unless noted, calls follow the shape of the dose curve; as a rule, active = well fitted curve in the direction sought with a large enough effect; inconclusive = small, poorly fitted or top-dose-only effect, or another doubt; inactive = no such curve, though single readings can be large; an effect the other way counts as inactive or inconclusive.

SMILES | NS1 function inh | Shiga toxin inh | Giardia FBPA inh | LmPK inhibitor | Cycloheximide cs
CC1CCCCC1NC(=O)CSc1nnc(CC(=O)Nc2ccccc2F)n1C (centres undefined) | 9% | 3 | -1% | 0% | -2
O=C(N/N=C/c1cccc([N+](=O)[O-])c1)c1cccs1 | 9% | 34 | -9% | -8% | 26*
Cc1noc(/C=C/N(C)C)c1S(=O)(=O)N1CCCC(C(=O)NC2CCCCC2C)C1 (centres undefined) | ? | 11 | 3% | 2% | 0
COc1ccc(-c2nc(-c3ccccc3)c(NC(C)(C)C)o2)cc1 | / | / | 6% | / | /
Cc1[nH]c2ccccc2c1C(=O)CCl | 7% | -1 | -2% | 6% | -1
CC(C)(C)C(=O)NC1(C(F)(F)F)NC(=O)N(Cc2ccccc2)C1=O (centres undefined) | 6% | 9 | 3% | -6% | 4
CCOc1ccccc1NC(=O)COc1ccc2ccc(=O)oc2c1 | -5% | -9 | 11% | 0% | -3
CC(=O)c1sc(NC(=O)c2ccc(C)c(C)c2)nc1C | / | 47* | 1% | 6% | 47*
Nc1[nH]ncc1-c1ccc(Cl)cc1 | / | -7 | 5% | 0% | -1
COc1ccc(C(=O)NCCc2ccccc2)cc1[N+](=O)[O-] | -7% | 50* | 2% | 3% | 32*
COc1ccc(-c2cc3nc(-c4ccccc4)cc(N4CCC(O)CC4)n3n2)cc1 | -1% | 12 | -11% | 0% | 3
O=C(c1ccc(CSc2ccc(Cl)cc2)cc1)N1CCCC1 | / | 61* | -1% | -7% | 23
COc1ccccc1CN1CCCC2(CCN(C(=O)c3cc(C(F)(F)F)cc(C(F)(F)F)c3)CC2)C1 | / | / | 4% | / | /
O=C(NCCc1ccccc1)c1cccnc1 | -7% | 63* | 1% | 6% | 37*
O=C1CC(C(=O)N2CCCc3ccccc32)CN1c1ccc(Cl)cc1 (centres undefined) | -15% | 64 | 2% | -4% | 39*
CCCc1ccc(/C=C2\C(=O)c3ccccc3C(O)=C2C(=O)OCC)cc1 | 1% | -3 | ? | ? | 20*
O=[N+]([O-])c1cc(C(F)(F)F)ccc1NCCc1c[nH]c2ccccc12 | 13% | 54* | -9% | 0% | 10*
CNC(=O)Nc1ccc2nc(C)sc2c1 | -2% | 18 | 3% | 1% | 16*
O=C(O)c1cc(N/N=C/C=C/c2ccccc2)ccc1Cl | 15% | 172* | 6% | 10% | 40*
Cc1c(F)cccc1NS(=O)(=O)c1ccc2c(c1)c(C)cc(=O)n2C | -5% | -18 | 8% | 7% | 4
COc1ccc(CCNC(=O)C(=O)NCC2OCCN2S(=O)(=O)c2cc(F)ccc2F)cc1 (centres undefined) | -3% | -5 | -3% | -3% | -1
Cc1cc(NC(=O)CN(C)S(=O)(=O)c2cnc[nH]2)ccc1Br | -1% | -5 | / | 5% | 8
Fc1ccc(CSc2ncnc3nc[nH]c23)cc1 | -15% | 13 | ? | -8% | 0
COc1ccccc1Nc1ncnc2sccc12 | 5% | -3 | 0% | 0% | 3
COC(=O)c1ccc2nc(NC(=O)CCS(=O)(=O)c3ccccc3)sc2c1 | -10% | -1 | / | -9% | -1
SMILES | NS1 function inh | Shiga toxin inh | Giardia FBPA inh | LmPK inhibitor | Cycloheximide cs
O=c1[nH]c(SCc2cccc(Cl)c2)nc2[nH]ncc12 | 2% | 17 | -1% | 8% | 20*
CCCc1nc(-c2ccc(-c3ccc(F)cc3)cc2)no1 | -11% | 29 | -2% | 5% | 18*
Cc1ccc2nc(SCC(=O)NC(=O)NCc3ccco3)[nH]c2c1 | 3% | 13 | 1% | 0% | 13*
CCc1cccc(NC(=O)CN(C)S(=O)(=O)c2cccs2)c1 | / | 71* | -1% | 22% | 24*
O=C(NNC(=S)NC(=O)c1cccc([N+](=O)[O-])c1)c1ccc(O)cc1 | -3% | 53* | 13% | 6% | 32*
O=C(Nc1ccc(C(=O)NCc2ccccc2)cc1)C1=CSCCO1 | -1% | 38* | / | -1% | 28*
C/C(=N\N1C(=O)c2ccccc2NC1c1ccco1)c1ccccc1O (centres undefined) | -3% | 65* | -1% | 0% | 32*
O=C(NCCc1ccccc1)c1ccc2c(c1)OCO2 | -7% | -3 | -5% | -16% | -1
CC(C)n1nnnc1SCC(=O)Nc1ccc2c(c1)OCO2 | 7% | 70* | 1% | 3% | 26*
Cc1cc(NO)nc(-c2ccc(Br)cc2)n1 | -2% | 109* | -18% | 2% | 47*
COc1cc(/C=C2/CCCC(C(=O)C(F)(F)F)=C2O)ccc1O | 8% | 17 | -2% | 3% | 1
CCC(=O)Nc1ccc(C(=O)NNC(=O)c2ccc(C)cc2)cc1 | 9% | -11 | 10% | 6% | -3
COc1ccc(NC(=O)/C(=C\c2ccccc2)NC(=O)c2ccco2)cc1 | 4% | -5 | -4% | 3% | -2
COc1cccc(-n2cnc3sc(C)c(C)c3c2=O)c1 | -15% | + | 0% | -1% | 29*
COCCCc1cc(F)c(S(=O)(=O)N2CCN(S(=O)(=O)c3ccc4c(c3)OCCO4)CC2)cc1F | / | -2 | / | / | -1
O=C(NCCc1ccccc1)c1cc(-c2ccco2)on1 | -12% | 104* | 5% | -3% | 45*
CCOc1ccc(-c2nc(CSc3nncs3)cs2)cc1OC | -24% | 53 | -2% | -1% | 19*
COc1ccc(OC)c(NC(=O)NNC(=O)COc2ccc([N+](=O)[O-])cc2)c1 | -46% | -3 | 12% | -7% | -4
N/C(=N\OC(=O)c1cccc(Cl)c1)c1ccccn1 | -53% | 46 | -1% | 14µM* | 42*
CCCNC(=O)c1ccccc1SCc1c(C)noc1C | 4% | -14 | / | -6% | -2
Cc1nc(NC(=O)c2ccccc2)sc1C1(C)CC(c2ccccc2F)=NO1 (centres undefined) | ? | 60* | -11% | 0% | 43*
CCN(CC)CCNC(C(=O)Nc1cccc(C(C)=O)c1)c1ccccc1 (centres undefined) | 1% | -11 | ? | 1% | -4
Cc1ccc(S(=O)(=O)NN2C(=O)/C(=C\c3ccc(Cl)cc3)SC2=S)cc1 | -11% | -8 | / | -9% | -8
O=C(NCc1ccon1)C1CCC(=O)N(Cc2cccc(C(F)(F)F)c2)C1 (centres undefined) | -3% | 39 | 3% | 2% | 20*
CCCC1(c2ccccc2)NC(=O)N(CC(=O)N(C)Cc2c(F)cccc2Cl)C1=O (centres undefined) | -1% | 3 | 10% | -3% | -4
O=C(NCC1COc2ccccc2O1)c1ccc(Br)s1 (centres undefined) | -18% | 108* | -5% | 4% | 23*
CC(CC(C)(C)C)CP(=O)(O)CC(C)CC(C)(C)C (centres undefined) | / | -20 | 14% | / | -8
C=CCN1CCN(C(=O)c2ccc3c(c2)OCO3)CC1 | 15% | -3 | / | -3% | -1
O=C(CNC(=O)[C@@H]1Cc2ccccc2CN1)NCc1ccco1 | 7% | -1 | -27% | 1% | -6
